For one assay, the target named is GPR137. Put plainly: pooled miR-30 sensor sort-seq; sequence = guide strand. To be noted: shRNA.
In turn, AGTGCTGTCAGGTTGTAGCAGG displayed a sensor-assay potency score (higher = more potent) of -1.93.

The sequence TAATCGAAGGTGTCCAGCCGGC yielded a sensor-assay potency score (higher = more potent) of -0.771.

As for AAGAACTGCAGGCAGACGGGGC, the sensor-assay potency score (higher = more potent) was -0.842.

As to TAGAGCAGGACCATGGCGCCAC, the sensor-assay potency score (higher = more potent) was -0.353.

As for TAGCTGAGACGCTTGTGCCCAT, the sensor-assay potency score (higher = more potent) was -0.72.

The sequence TCCAGGTAGATGCTAGTGGAGG came in with a sensor-assay potency score (higher = more potent) of -2.54.

TCAGACACATTGTACCAGCCGT returned a sensor-assay potency score (higher = more potent) of -0.426.

In turn, TCACTATGACAGGAGCAGCAAG yielded a sensor-assay potency score (higher = more potent) of -1.58.

For TGGTCAGACACATTGTACCAGC, the sensor-assay potency score (higher = more potent) is -1.27.

The target of the next assay is GPR172A. Described as above. Particulars: shRNA.
In the case of TGGAACACGTGATAGATGCTGG, the sensor-assay potency score (higher = more potent) is -0.57.

For the sequence TTGGTCAGCGCGTTGGTGGCGG, the sensor-assay potency score (higher = more potent) was -0.894.

Sequence TGATAGAAGCTGATAGGCCTTA showed a sensor-assay potency score (higher = more potent) of -0.123.

Take TTCTGCTGTGGAACACGTGATA: the sensor-assay potency score (higher = more potent) is -0.914.

Turning to TTAGGGTCTGGACCAGGGGTGG, the sensor-assay potency score (higher = more potent) is -1.64.

For AAAACGCTCAAGGAAGTCGAGC, the sensor-assay potency score (higher = more potent) is -1.04.

TGACCCAGGAAGAATGACCGTA had a sensor-assay potency score (higher = more potent) of -0.348.

For TTGGTGGCTCTTGCAGTGGTGA, the sensor-assay potency score (higher = more potent) was -1.5.

Sequence AAGAATGACCGTAAGAAGCGAG had a sensor-assay potency score (higher = more potent) of -0.349.

With TTCACGTAGGAGAACACGCCAA, the sensor-assay potency score (higher = more potent) was -0.595.

As for TGACATTCGAGGCACAGCATGC, the sensor-assay potency score (higher = more potent) was -1.17.

Take TCACGTAGGAGAACACGCCAAG: the sensor-assay potency score (higher = more potent) is -1.31.

The target in a further assay is GPR173. Described as above. To be noted: shRNA.
In the case of TTGCCGTAGACAGCATGGGTAG, the sensor-assay potency score (higher = more potent) is -1.57.

As to TCACGCACATAATCAGTCCTAG, the sensor-assay potency score (higher = more potent) is -0.629.

Turning to TTTCACAAACACTCGCCAGTAG, the sensor-assay potency score (higher = more potent) was -0.0654.

In the case of TTCACCCTTGACCTCGTCCATG, the sensor-assay potency score (higher = more potent) is -1.32.

As to TGCACTGGCTTCATCTTGCGGT, the sensor-assay potency score (higher = more potent) was -0.396.

The sequence TACTCGAAGAGGAGCAGCTTGC displayed a sensor-assay potency score (higher = more potent) of -1.59.

TAGCGGGTGACGCTGATGCAGA yielded a sensor-assay potency score (higher = more potent) of -1.36.

On to AATCAGTCCTAGCAGTACCAGC, for which the sensor-assay potency score (higher = more potent) was -1.44.

As for TGAAGGTCCATGAAGAGCCGTG, the sensor-assay potency score (higher = more potent) is -0.497.

For AAGGCCACAATCTTGCAGCTGA, the sensor-assay potency score (higher = more potent) amounted to 0.463.

ATAAAGGCCACAATCTTGCAGC returned a sensor-assay potency score (higher = more potent) of -0.595.

TAAACTTGTAGGTGCCCACGTC registered a sensor-assay potency score (higher = more potent) of 0.745.

The target of another assay is GPR176. The description is as above. Particulars: shRNA.
In turn, TTGGTTACTGCAAACACAGGGA yielded a sensor-assay potency score (higher = more potent) of 0.111.

In turn, TTGTCTGGATCAGCTCTTCTGG yielded a sensor-assay potency score (higher = more potent) of -0.703.

The sequence TATGATGACCTTCTTCTTCTGG returned a sensor-assay potency score (higher = more potent) of 0.194.

Sequence TTGCTGTTTCGGGTCTCTGAGA displayed a sensor-assay potency score (higher = more potent) of -1.55.

The sequence TTTTTAATGAACCTGTTGGTGA returned a sensor-assay potency score (higher = more potent) of -0.59.

For the sequence ATAGATGTCAGCCACATTGGTT, the sensor-assay potency score (higher = more potent) is -1.26.

Consider TTGCTCCAGACTTCCGTGCAGG, for which the sensor-assay potency score (higher = more potent) was -0.956.

Values taken from the OligoGym collection.
Note: reference of the scale not given here.
